Calls of active or inactive are those of the source.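 How the source made its calls: active means differentiation response of at least 50%, scaled between solvent and reference control, from cells with both markers; inactive means the rest.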
Assay: AML differentiation inducers, ER-HoxA9 marrow cells – cell-based, GFP/MAC1 double positive, flow cytometry, validation set, primary screen (AID 588685);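 further: compound exposure lasts four days before antibody staining and flow analysis; 0% = DMSO wells and 100% = 5 µM fulvestrant positive control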
Details: hits give high values, normalized: vehicle 0, fulvestrant 100

Structure (SMILES) | differentiation response
C[C@]12CC[C@@H]3c4ccc(OS(=O)(=O)O)cc4CC[C@H]3[C@@H]1CCC2=O | 6.55% (inactive)
O=C1C2C3C=CC(C4CC34)C2C(=O)N1/N=C/c1ccc(-c2ccc([N+](=O)[O-])cc2)o1 (stereo not given) | 0% (inactive)
Cc1oc2ccc(OC(=O)c3cccs3)cc2c1C(=O)OC(C)C | -4.99% (inactive)
COc1ccc(CCN(C)CC(=O)Nc2cc(C)nc3ccccc23)cc1OC | 5.6% (inactive)
C[C@]12C=CC(=O)C=C1CCC1C3CC[C@](O)(C(=O)CO)[C@@]3(C)CC3OC312 (stereo not given in full) | -13.6% (inactive)
c1ccc2c(c1)CCCC2C1=NCCN1 (stereo not given) | 8.8% (inactive)
C=CCc1cc(Cl)ccc1OCCOCCN(C)C | 16.8% (inactive)
COc1cc2c(cc1OC)C(Cc1ccc(O)cc1)N(C)CC2 (stereo not given) | 2.46% (inactive)
CCOc1ccc(C(=O)Nc2ccc(N3CCN(C(C)=O)CC3)cc2)cc1[N+](=O)[O-] | -1.64% (inactive)
OCCN(CCO)c1ccc2ccccc2c1 | 5.6% (inactive)
COc1ccc(CN(C)CCc2ccccn2)cc1OC | -28% (inactive)
CC(=O)OCC1OC(n2ccc(=O)[nH]c2=O)C(O)C1O (stereo not given) | -1.71% (inactive)
CC(=O)N1N=C(c2cccs2)CC1c1ccc(C)o1 (stereo not given) | -4.91% (inactive)
Cc1cc(C)c2c(CCl)cc(=O)oc2c1 | 4.86% (inactive)
NC12CC3CC(CC(C3)C1)C2 | -1.64% (inactive)
CC12CCC(C(=O)N3CCCCC3)([C@H](Br)C1=O)C2(C)C (stereo not given in full) | -1.64% (inactive)
CC(NCCC(c1ccccc1)c1ccccc1)c1ccccc1 (stereo not given) | -0.82% (inactive)
O=P(O)(O)CP(=O)(O)O | 28.5% (inactive)
CCCCC[C@H](O)/C=C/[C@@H]1[C@@H](C/C=C\CCCC(=O)OC)[C@@H](O)C[C@H]1O | 2.46% (inactive)
Cc1cc(C(C)(C)C)cc(C)c1CC1=NCCN1 | 2.46% (inactive)

Structure (SMILES) | differentiation response
CC1CCCc2sc3ncn(N)c(=N)c3c21 (stereo not given) | -4% (inactive)
O=C1NC2(Nc3ccccc31)C(=O)Nc1ccc(Br)cc12 (stereo not given) | 0% (inactive)
Cc1cc(-c2ccccc2)nnc1NCCN1CCOCC1 | 4.09% (inactive)
Cc1ccccc1OCC(O)CN1CCN(C)CC1 (stereo not given) | -2.46% (inactive)
COc1cc(/C=C/C(=O)N2CCCC2)cc(OC)c1OC | 12.9% (inactive)
CNCCCN1c2ccccc2CCc2ccccc21 | 9.83% (inactive)
Nc1c2c(nc3ccccc13)CCCC2 | -5.73% (inactive)
COc1ccc(C2C3C(C)=NN=C3CC(C)(O)C2C(C)=O)cc1 (stereo not given) | -18.4% (inactive)
O=c1c2ccccc2nnn1Cc1cccc2ccccc12 | -0.82% (inactive)
CC1(C)CC(=O)C(C(=O)CCCCC(=O)C2C(=O)CC(C)(C)CC2=O)C(=O)C1 | -2.46% (inactive)
COC(=O)c1ccc(CC(=O)c2ccc(O)cc2O)o1 | 4.91% (inactive)
O=C(CCCCCCCC(=O)c1ccccc1)c1ccccc1 | 5.6% (inactive)
CC(=O)OC[C@H]1O[C@@H](n2ncc(=O)[nH]c2=O)[C@H](OC(C)=O)[C@@H]1OC(C)=O | 20.5% (inactive)
CC1CNCCN1S(=O)(=O)c1cccc2cnccc12 (stereo not given) | 14.9% (inactive)
COc1cc(C2C(C(=O)c3ccc(C)o3)=C(O)C(=O)N2Cc2cccnc2)ccc1O (stereo not given) | -0.82% (inactive)
Cc1ccccc1NC(=O)C1c2ccccc2Oc2ccccc21 | -4.09% (inactive)
COc1ccc(-c2coc3cc(O)cc(O)c3c2=O)cc1 | -9.83% (inactive)
Nc1cccc(C(=O)O)c1 | -0.82% (inactive)
CCN1CCN(C(=O)N[C@@H](C(=O)N[C@@H]2C(=O)N3[C@@H]2SC(C)(C)[C@@H]3C(=O)O)c2ccccc2)C(=O)C1=O | 3.28% (inactive)
COCCc1ccc(OCC(O)CNC(C)C)cc1 (stereo not given) | 5.13% (inactive)
